Structures are written as SMILES. Where “and” joins values, the source holds several entries; their conditions need not be identical. Equal entries are not always repeated. Hit rate of the full screen: of about 67,000 compounds, about 40 (0.06%) showed an effect of 50% or more. This is one part of a sample in which strong results are shown more often than they occur.

The test deals with T1, Coenzyme A biosynthesis bifunctional protein CoaBC (Mycobacterium tuberculosis (strain ATCC 25618 / H37Rv)) (UniProt P9WNZ1).
T1 sequence (whole entry): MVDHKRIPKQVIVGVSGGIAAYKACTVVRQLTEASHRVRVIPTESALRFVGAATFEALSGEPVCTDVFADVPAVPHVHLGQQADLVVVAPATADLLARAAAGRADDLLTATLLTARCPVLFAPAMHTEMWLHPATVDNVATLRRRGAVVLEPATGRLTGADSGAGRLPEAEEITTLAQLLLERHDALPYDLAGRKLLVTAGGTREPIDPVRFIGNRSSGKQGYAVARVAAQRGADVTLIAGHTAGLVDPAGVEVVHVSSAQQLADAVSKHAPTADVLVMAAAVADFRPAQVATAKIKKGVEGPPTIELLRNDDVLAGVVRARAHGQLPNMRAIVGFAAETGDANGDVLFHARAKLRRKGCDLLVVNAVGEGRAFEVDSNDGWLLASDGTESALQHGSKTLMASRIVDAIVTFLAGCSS
The test can be described thus: Biomol Green assay for MtCoaBC inhibitor, OD650 read. The format is functional. Set-up: scale not given: in the data most compounds retested in dose-response had high values. Conditions: 30 µM.
Regarding `CCOCC1CN(C(=O)C2=CCCC2)Cc2cnn(CC)c21` (stereo not drawn), the Percent Effect is 12.8%.
With `CN1C(=O)CO[C@H]2CN(C(=O)Nc3ccc(F)cc3)C[C@H]21`, the Percent Effect was found to be 9.63%.
The value for `Cn1cc(C(=O)N2CC[C@@]3(O)CCN(C4CCCCC4)C[C@H]3C2)cn1` was 0.467%.
For `O=C(NCCC(=O)N1CCCC1)c1cccnc1`, the Percent Effect was 0.943%.
In the case of `CN(C)c1ncc2c(n1)CN(C1CC(C)(C)NC(C)(C)C1)C2=O`, the Percent Effect came out at 0.231%.
As to `COCCNC(=O)C[C@@H]1COC[C@H]2CN(CC3CCOCC3)C[C@@H]12`, the Percent Effect is -2.48%.
The value for `O=C(c1ccncc1)N1C[C@@H](OCc2cccnc2)[C@H]2OCCC[C@H]21` was 4.2%; that for `Cc1occc1C(=O)N1C[C@H]2CCCC(OCc3cccnc3)[C@H]2C1` (stereo partly drawn) was 7.49%; that for `CC(C)N1[C@H](Cn2cncn2)C[C@@H]2CN(Cc3nccn3C)CC[C@@H]21` was 4.19%.
As for `Cc1cc(S(=O)(=O)Nc2cccc(I)c2)sc1C(=O)O`, the Percent Effect was 2.58%.
With `CN(C)c1ncc(C(=O)N2C[C@H]3C[C@H](Oc4ccccc4)C[C@H]3C2)cn1` the figure was 12.4%.
`Cc1ccc(NS(=O)(=O)c2cnn(-c3ccccc3)c2)c(C(=O)O)c1`: the Percent Effect was 64.4% and 43.6%.
With `O=C(C1CC1)N1CCN2C[C@H](c3ccccc3)[C@@H](CO)[C@H]2C1`, the Percent Effect was -2.91%.
The value for `CCS(=O)(=O)N1C[C@H]2CN(Cc3cccc(F)c3)C(=O)[C@H]2C1` was -7.25%; that for `COc1cc(N2CCC[C@]3(C(=O)O)CN(C(C)C)C[C@@H]3C2)ncn1` was -10.7%; that for `Cc1ccc(N2CC[C@@]3(O)CCN(S(C)(=O)=O)C[C@H]3C2)nn1` was -0.123%.
As for `CC(C)CC(=O)N1CC[C@@H]2CN(CC(=O)N(C)C)S(=O)(=O)[C@@H]2CC1`, the Percent Effect is 2.32%.
On to `Cc1ccc(N2CCO[C@H]3CN(Cc4cccnc4)C[C@H]32)nn1`, for which the Percent Effect was 3.85%.
For `O=C(O)c1cc(-n2cc3c(n2)CCC3)cc(S(=O)(=O)NC2CCCC2)c1`, the Percent Effect is -0.121%.
For `Cc1nc(CN2CC[C@H]3[C@@H]2CCC(=O)N3c2cnn(C)c2)cs1`, the Percent Effect was -3.58%.
In the case of `Cc1ccsc1CN1C[C@@H]2COC[C@]2(CNC(=O)c2ccco2)C1`, the Percent Effect was 2.1%.
Consider `Cc1cnc(N2C[C@H]3CCN(CC4CC4)C[C@@H]3C2)nc1`, for which the Percent Effect came out at -28.5%.
In the case of `CC(=O)N1[C@H](Cn2cncn2)C[C@@H]2CN(c3ccc(C)nn3)CC[C@@H]21`, the Percent Effect was 6.82%.
For the molecule `COCCN1CC[C@@H]2CN(Cc3cccnc3OC)C[C@@H]2C1`, the Percent Effect was determined as -0.364%.
Regarding `CN(Cc1nnc2n1CCC2)S(=O)(=O)c1ccc(Br)cc1Cl`, the Percent Effect stood at -1.49%.
`Cn1cc(N2C[C@@H]3CN(Cc4ccoc4)C[C@@H]3C2=O)cn1`: the Percent Effect was determined as -6.36%.
As for `Cc1cccc2c1nc(COCC(=O)O)n2-c1ccsc1`, the Percent Effect turned out to be 5.35%.
Regarding `Cn1cc(N2C(=O)CC[C@@H]3[C@H]2CCN3Cc2ccncc2)cn1`, the Percent Effect stood at 0.381%.

The values above are taken from ChEMBL document CHEMBL3988442, “University of Dundee, Small-Polar-MMV Screening Library” (2021).
